Among the data in PubChem BioAssay (NCATS) are parasite growth remaining, % of DMSO control (lower = more inhibition) and parasite growth, % of control (lower = inhibition) values, retold here.

One assay can be described thus: qHTS profiling of the MIPE4 collection as inhibitors of Plasmodium falciparum (DD2) proliferation (AID 743345). As to conditions: P. falciparum Dd2 in erythrocytes, SYBR Green DNA, 72 h; at 28.5 µM (top of the series) unless noted. The gist of the method: (§1)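 Erythrocytes infected with P. falciparum (0.3% parasitemia, 2.5% hematocrit) incubated with compounds 72 h at 37 C, 5% CO2. Lysis with saponin/Triton buffer containing SYBR Green I, overnight at room temperature in the dark; DNA fluorescence (485/535 nm) normalised to 0.29 uM artemisinin and DMSO.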
In general terms: In qHTS, concentration-response curves come from the screen itself.
`N#Cc1c(N(CC(=O)O)CC(=O)O)sc(C(=O)O)c1CC(=O)O`: the parasite growth remaining, % of DMSO control (lower = more inhibition) came to 91.9%.
On the same count and under the same terms, to `CCCCCCCCCCCCCC(=O)N[C@H](CO)[C@H](O)c1ccc([N+](=O)[O-])cc1` belongs 85.8%; to `C=C1c2cccc(O)c2C(O)=C2C(=O)[C@@]3(O)C(O)=C(C(N)=O)C(=O)[C@@H](N(C)C)[C@@H]3[C@@H](O)[C@H]12`, 36.4%.
Same read-out and setting: to `CCC(=C(CC)c1ccc(O)cc1)c1ccc(O)cc1` belongs 96.4%; to `CC1(C)[C@H]2CC[C@]3(C)[C@@H](C(=O)C=C4[C@@H]5C[C@@](C)(C(=O)O)CC[C@]5(C)CC[C@]43C)[C@@]2(C)CC[C@@H]1O`, 98.1%.
On the same count and under the same terms, to `CCC(C)SSc1ncc[nH]1` (stereo not given) belongs 94.1%; to `CC(=O)OCC(=O)[C@@]12OC(C)(C)O[C@H]1C[C@H]1[C@@H]3C[C@H](F)C4=CC(=O)C=C[C@]4(C)[C@@]3(F)[C@@H](O)C[C@@]12C`, 82.3%; to `CN(C)c1ccc(-c2nc3ncc(Cl)c(N4CCN(CC(=O)Nc5nccs5)CC4)c3[nH]2)cc1`, 9.69%.
Take `CCCCC(F)(F)[C@@]1(O)CC[C@H]2[C@H](CC(=O)[C@@H]2CCCCCCC(=O)O)O1`: the parasite growth remaining, % of DMSO control (lower = more inhibition) came to 99.5%.
Same read-out and setting: to `COc1cc(Cl)cn2c(-c3cccc(NC4CNC4)n3)cnc12` belongs 27.3%; to `Cc1cc2nc3c(=O)[nH]c(=O)nc-3n(CC(O)C(O)C(O)CO)c2cc1C` (stereo not given), 57.4%; to `CC(NCCc1ccc(O)cc1)C(O)c1ccc(O)cc1` (stereo not given), 102%.
As for `CCCC1OC2C[C@@H]3[C@H]4CCC5=CC(=O)C=C[C@]5(C)[C@H]4C(O)C[C@]3(C)[C@]2(C(=O)CO)O1` (stereo not given in full), the parasite growth remaining, % of DMSO control (lower = more inhibition) was 20.2%.
Same read-out and setting: to `O=C(c1ccc(C(=O)N2CCC(N3CCCC3)CC2)c(Nc2ccccc2)c1)N1CCC(N2CCCC2)CC1` belongs 66.3%.
For `NS(=O)(=O)c1cc(Cl)c(Cl)c(S(N)(=O)=O)c1`, the parasite growth remaining, % of DMSO control (lower = more inhibition) turned out to be 58.8%.
Still for that read-out and setting: to `Cc1nn(Cc2ccccc2Cl)c(C)c1CN(C)CC(O)COc1ccc(Cl)cc1` (stereo not given) belongs 18.8%; to `CC(C)c1onc(-c2c(Cl)cccc2Cl)c1COc1ccc(C=Cc2cccc(C(=O)O)c2)c(Cl)c1`, 94.1%; to `CC1(C)C(N(O)C(=O)Nc2ccc(Cl)cc2)N(c2ccc(Cl)cc2)C(=O)N1CC(=O)NN=CC=Cc1ccc([N+](=O)[O-])o1` (stereo not given), 9.75%.
For `COc1cc2nccc(Oc3ccc(NC(=O)Nc4cc(C)on4)c(Cl)c3)c2cc1OC`, the parasite growth remaining, % of DMSO control (lower = more inhibition) stood at 22.7%.
The same measure, in the same setting: to `Nc1ccc(-c2ccc3ncc4ccc(=O)n(-c5cccc(C(F)(F)F)c5)c4c3c2)cn1` belongs 5.9%; to `COc1c(C)c2c(c(O)c1CC=C(C)CCC(=O)O)C(=O)OC2`, 17.9%; to `COc1cc([C@@H]2c3cc4c(cc3[C@@H](O[C@@H]3O[C@@H]5CO[C@@H](C)O[C@@H]5[C@H](O)[C@@H]3O)[C@H]3COC(=O)[C@H]23)OCO4)cc(OC)c1O`, 11%.
On the same count and under the same terms, to `C[C@H]1[C@H](O)O[C@@H]2O[C@@]3(C)CC[C@@H]4[C@H](C)CC[C@@H]1[C@@]24OO3` belongs 7.23%.

Another assay in a line: qHTS profiling of the MIPE4 collection as inhibitors of Plasmodium falciparum (DD2) proliferation (Rep 2) (AID 743346). Conditions: P. falciparum Dd2 in erythrocytes, SYBR Green DNA, 72 h; at 28.5 µM (top of the series) unless noted. In short, it runs like this: as §1
For `C[C@@H]1C[C@H]2[C@@H]3CCC4=CC(=O)C=C[C@]4(C)[C@@]3(F)[C@@H](O)C[C@]2(C)[C@@]1(O)C(=O)CO`, the parasite growth, % of control (lower = inhibition) is 60.4%.
The same measure, in the same setting: to `CCCCCCCCCCCCCC(=O)N[C@H](CO)[C@H](O)c1ccc([N+](=O)[O-])cc1` belongs 33%; to `C=C1c2cccc(O)c2C(O)=C2C(=O)[C@@]3(O)C(O)=C(C(N)=O)C(=O)[C@@H](N(C)C)[C@@H]3[C@@H](O)[C@H]12`, 24.1%; to `CCC(=C(CC)c1ccc(O)cc1)c1ccc(O)cc1`, 84.8%.
Same read-out and setting: to `CN1CCc2c(n(Cc3ccc(C(=O)NO)cc3)c3ccccc23)C1` belongs 9.26%.
Regarding `Cc1[nH]c(C=C2C(=O)Nc3ccc(S(=O)(=O)N(C)c4cccc(Cl)c4)cc32)c(C)c1C(=O)N1CCN(C)CC1`, the parasite growth, % of control (lower = inhibition) is 14.4%.
Still for that read-out and setting: to `CCC(C)SSc1ncc[nH]1` (stereo not given) belongs 89.6%; to `O=C(O)C1=CC(O)C(O)[C@H](O)C1` (stereo not given in full), 86.5%.
Same read-out and setting: to `CC(=O)OCC(=O)[C@@]12OC(C)(C)O[C@H]1C[C@H]1[C@@H]3C[C@H](F)C4=CC(=O)C=C[C@]4(C)[C@@]3(F)[C@@H](O)C[C@@]12C` belongs 35.9%.
Take `CN(C)c1ccc(-c2nc3ncc(Cl)c(N4CCN(CC(=O)Nc5nccs5)CC4)c3[nH]2)cc1`: the parasite growth, % of control (lower = inhibition) came to 8.18%.
Same read-out and setting: to `CCCCC(F)(F)[C@@]1(O)CC[C@H]2[C@H](CC(=O)[C@@H]2CCCCCCC(=O)O)O1` belongs 70.3%; to `CC(C)CN(C[C@H](O)[C@H](Cc1ccccc1)NC(=O)O[C@H]1CCOC1)S(=O)(=O)c1ccc(N)cc1`, 56.3%; to `COc1cc(Cl)cn2c(-c3cccc(NC4CNC4)n3)cnc12`, 33.2%.
Same read-out and setting: to `Cc1cc2nc3c(=O)[nH]c(=O)nc-3n(CC(O)C(O)C(O)CO)c2cc1C` (stereo not given) belongs 22.3%.
The same measure, in the same setting: to `CC(NCCc1ccc(O)cc1)C(O)c1ccc(O)cc1` (stereo not given) belongs 73.8%.
Turning to `CCCC1OC2C[C@@H]3[C@H]4CCC5=CC(=O)C=C[C@]5(C)[C@H]4C(O)C[C@]3(C)[C@]2(C(=O)CO)O1` (stereo not given in full), the parasite growth, % of control (lower = inhibition) worked out at 15.8%.
On the same count and under the same terms, to `Nc1ncnc2c1ncn2[C@@H]1O[C@H](CO)[C@@H](O)[C@@H]1O` belongs 6.61%.
Consider `C#CCN(C)CC1=Cc2ccccc2Oc2ccccc21`, for which the parasite growth, % of control (lower = inhibition) is 63.1%.
On the same count and under the same terms, to `Cc1nn(Cc2ccccc2Cl)c(C)c1CN(C)CC(O)COc1ccc(Cl)cc1` (stereo not given) belongs 16.7%; to `CC(C)c1onc(-c2c(Cl)cccc2Cl)c1COc1ccc(C=Cc2cccc(C(=O)O)c2)c(Cl)c1`, 53.3%.
On the same count and under the same terms, to `CC1(C)C(N(O)C(=O)Nc2ccc(Cl)cc2)N(c2ccc(Cl)cc2)C(=O)N1CC(=O)NN=CC=Cc1ccc([N+](=O)[O-])o1` (stereo not given) belongs 18.3%.
For `COc1cc2nccc(Oc3ccc(NC(=O)Nc4cc(C)on4)c(Cl)c3)c2cc1OC`, the parasite growth, % of control (lower = inhibition) worked out at 27.3%.
On the same count and under the same terms, to `Nc1ccc(-c2ccc3ncc4ccc(=O)n(-c5cccc(C(F)(F)F)c5)c4c3c2)cn1` belongs 9.23%.
For the compound `COc1c(C)c2c(c(O)c1CC=C(C)CCC(=O)O)C(=O)OC2`, the parasite growth, % of control (lower = inhibition) worked out at 13.7%.
Turning to `CC(C)=CCCC(C)=CCCC(C)=CCCC(C)=CCCC(C)=CCCC(C)=CCCC(C)=CCCC(C)=CCCC(C)=CCO`, the parasite growth, % of control (lower = inhibition) turned out to be 99.4%.
`COc1cc([C@@H]2c3cc4c(cc3[C@@H](O[C@@H]3O[C@@H]5CO[C@@H](C)O[C@@H]5[C@H](O)[C@@H]3O)[C@H]3COC(=O)[C@H]23)OCO4)cc(OC)c1O`: the parasite growth, % of control (lower = inhibition) was determined as 140%.
Still for that read-out and setting: to `C[C@H]1[C@H](O)O[C@@H]2O[C@@]3(C)CC[C@@H]4[C@H](C)CC[C@@H]1[C@@]24OO3` belongs 13.8%.
